Compound activity from PubChem.
Compounds with a hit are over-represented: about 21% of the library has one in this group of screens.
HCV inhibitor = HCV inhibition; Huh7.5.1 HCVcc-Cre infection, luciferase reporter, 44 h; Potency, µM (series often up to 41.8 µM), for inactives: top-dose activity change, negative = inhibition, actives largely listed as inhibitors; 340,000 compounds, 3.4% hits; AID 651820; further: potency means the concentration at half of the fitted maximal effect; on the % scale 0 is the no-effect control and ±100 the full control effect
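A cell-based infection assay in which seeded cells (1,000 per well) receive test compound after 4 h, are inoculated with HCVcc-Cre at approximately 0.5 moi, and are incubated 44 h before luminescence detection.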
Pf growth 96h = P. falciparum growth inhibition at 96 hour, primary screen for plastid delayed-death inhibitors; AID 504834; Potency, µM (series often up to 28.7 µM), inactives show at the highest dose activity change, negative = inhibition, most hits filed as inhibitors; P. falciparum luciferase reporter growth, 96 h; 320,000 compounds, 6.9% hits; further: potency means the concentration at half of the fitted maximal effect; on the % scale 0 is the no-effect control and ±100 the full control effect
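Compounds incubated with erythrocytes infected by luciferase-expressing P. falciparum (2% hematocrit, 0.05% parasitemia final) for 96 hours, 37 C in 5% CO2. Growth inhibition scored as decreased luciferase luminescence.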
Pf growth 48h = P. falciparum growth inhibition at 48 hours (one generation); 310,000 compounds, 5.9% hits; Potency, µM (titrated, usually from 28.7 µM), without a hit: at the top dose activity change, negative = inhibition, hits mostly inhibitors; P. falciparum luciferase growth in erythrocytes, 48 h; further: potency means the concentration at half of the fitted maximal effect; on the % scale 0 is the no-effect control and ±100 the full control effect
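Luciferase-expressing P. falciparum in infected erythrocytes (2% hematocrit, 0.1% parasitemia final) in RPMI 1640/0.5% Albumax were exposed to compound for 48 hours at 37 C, 5% CO2; growth read as luminescence.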
AMA1 RON2 block = AMA1-RON2 (P. falciparum) interaction inhibition | AlphaScreen AMA1-biotinylated RON2 peptide binding | Potency, µM (top dose mostly 58.2 µM), for the others: at the top dose activity change, negative = inhibition, usual class: inhibitors | 360,000 compounds, 0.2% hits | AID 720542;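 further: potency means the concentration at half of the fitted maximal effect; 0% = vehicle wells and -100% = peptide control; nearly all actives have a fitted effect of over 45% in size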
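AMA1 (3D7) with his tag at 25 nM final met compounds first, then biotinylated RON2 peptide at 25 nM; detection used donor plus acceptor beads, 10 µg/mL apiece, read by AlphaScreen after 30 min at room temperature.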
Cycloheximide cs = counter-screen for Shiga toxin inhibitors: cycloheximide protein synthesis inhibition; max response, %; cell reporter, cycloheximide protein synthesis inhibition counterscreen; AID 2314; 300,000 compounds, 12% hits; in the data active means max response mostly above about 13%, no sharp cut-off; inactive means mostly below about 14%; further: read at 38.3 µM for the half of the compounds with a filed dose; 0% is about no effect
Shiga toxin inh = inhibitors of Shiga toxin in Vero cells. AID 2315. Vero cells, Shiga toxin protein synthesis inhibition reporter. inhibition, % at 38.7 µM. 290,000 compounds, 9.2% hits; in the data active means inhibition mostly above about 28%, no sharp cut-off; inactive means mostly below about 43%; further: 0% is about no effect
An asterisk follows results filed as active; i = inactive; u = inconclusive; x = not tested or not shown; + = active, no number; [ ] = another dose, or the depositor's remark. Unless noted, the call rests on the fitted dose curve; in most records, active means well fitted curve in the direction sought with a large enough effect; inconclusive means small, poorly fitted or top-dose-only effect, or another doubt; inactive means no such curve, though single readings can be large; an effect the other way counts as inactive or inconclusive.

SMILES	HCV inhibitor	Pf growth 96h	Pf growth 48h	AMA1 RON2 block	Cycloheximide cs	Shiga toxin inh
O=C(Nc1ccc(Cl)cc1C(=O)Nc1ccccn1)c1ccco1	u	2%	0%	102%	2	12
Cc1cccc(NC(=O)CSc2nnc(CNC(=O)c3ccco3)n2C)c1C	10%	u	16%	-1%	x	x
CCN(CC)CCN(Cc1cc2ccc(C)cc2[nH]c1=O)C(=S)Nc1ccccc1C(=O)OC	u	47%	13µM*	-6%	-2	-15
O=C(NCc1ccccc1)C(c1ccc(C(F)(F)F)cc1)N1CCN(CCN2CCOCC2)CC1 (centres undefined)	x	x	x	10%	x	x
CCN(CC(=O)Nc1c(F)cccc1F)C(=O)COc1ccc2c(c1)CCC2	4%	1%	-4%	65%	x	x
CC(C)Cn1c(=O)c(CCC(=O)Nc2ccc(N3CCOCC3)cc2)nc2cc(Cl)ccc21	u	20%	u	1%	8	4
COc1ccc(O)c(C2=Nc3ccccc3N=C(c3cccs3)C2)c1	2%	1%	-7%	-4%	16*	2
Cc1c(/C=C/C(=O)c2ccccc2O)cnn1C	17%	213%	331%	-6%[2.32 µM]	71*	+
COc1cc(C(C)=O)ccc1OCC(=O)Nc1cc(S(=O)(=O)N2CCOCC2)ccc1N1CCCC1	23%	x	x	6%	x	x
CCOCCCNc1c2c(nc3cc(-c4ccc(F)cc4)nn13)CCC2	0%	u	5%	3%	20	-5
O=C(c1ccc(Cl)cc1)n1c(NCc2ccccc2)n[nH]c1=S	1%	6%	23%	4%	-6	13
CC(C)Cc1nc(N2CCN(C(=O)c3ccccc3)CC2)c(C#N)c2c1CCC2	11µM*	u	u	4%	14	-16
COc1cc(C(=O)N/N=C/c2ccc(OC(=O)c3ccccc3Cl)cc2)ccc1O	-21%	-14%	24%	-18%	26*	22
CCOC(=O)[C@]12CCCC=C1N(Cc1cccc3ccccc13)C(=O)[C@H](CC(=O)N1CCSCC1)C2	x	x	x	-23%	x	x
O=C(O)c1cc(-n2[nH]c(=O)c3ccccc3c2=O)ccc1Cl	13%	20%	12%	1%	44*	148*
C[C@@H]1C=C(C(=O)N2CCN(Cc3ccccc3)CC2)O[C@H](OCc2ccc(CO)cc2)C1	-30%	-3%	2%	48%	-3	-15
O=C(COC(=O)c1c[nH]c(=O)[nH]c1=O)Nc1cccc([N+](=O)[O-])c1	-21%	1%	3%	13%	x	x
Cc1ccc(SC[C@H](Cc2ccccc2)N2CC[C@@H](C)CCC2=O)cc1	u	u	u	3%	-3	-9
Nc1nc(CSC(=S)N2CCOCC2)nc(Nc2ccc(F)cc2)n1	5%	-4%	72%	-1%	3	12
COc1ccc(Cn2cc3c(-c4ccc(F)cc4)nnc-3c3cc(OC)c(OC)cc32)cc1	u	0.15µM*	0.15µM*	-20%	7	-7
COc1ccc(CN=C2NN=C(c3cccc(OC)c3)CS2)cc1	-2%	-19%	135%	35%	42*	82*
COc1ccc(-c2nc(-c3cccs3)no2)cc1	0%	261%	115%	13%	10	-13
COc1ccc(OC)c(N/C(C)=C/C(=O)c2ccccc2)c1	-11%	11%	126%	5%	91*	27*
O=C1[C@H]2[C@@H](c3ccc(F)cc3)N3C(=O)N(c4ccccc4)C(=O)[C@@]3(Cc3ccccc3)[C@H]2C(=O)N1C1CCCCC1	-12%	u	u	-6%	x	x
O=C(NCCCN1CCCC1=O)c1sc2ccccc2c1Cl	-2%	4%	27%	27%	29*	39*
SMILES	HCV inhibitor	Pf growth 96h	Pf growth 48h	AMA1 RON2 block	Cycloheximide cs	Shiga toxin inh
Clc1ccc(-c2nnc(SCc3nc4ccccc4[nH]3)o2)c(Cl)c1	-10%	-13%	4%	1%	17*	32
Cc1coc2c(C)c3oc(=O)c(CCC(=O)N(C)CC(=O)O)c(C)c3cc12	12%	33%	7%	-4%	-6	15
Cc1cc(NC(=S)N(CCCN2CCN(C)CC2)Cc2ccco2)ccc1Cl	u	6%	u	-7%	-1	20
Cc1cc(C)nc(SCC(=O)Nc2ccc(S(=O)(=O)NC(C)(C)C)cc2)n1	11µM*	20%	x	3%	-1	-6
O=C1CCCC2=C1C1O[C@](CCCCN3C(=O)c4ccccc4C3=O)(Cc3ccccc31)O2	x	u	u	x	-2	i
COc1cc(CNc2ncnc3c2ncn3[C@H]2CN(Cc3ccncc3)C[C@@H](CO)O2)cc(OC)c1OC	x	x	x	-2%	x	x
O=C(NCc1nc2ccccc2[nH]1)C1=C[C@@H](c2ccc3c(c2)OCO3)C[C@@H](OCc2ccc(CO)cc2)O1	x	u	9.3µM*	x	2	16
CC(NC(=O)COC(=O)c1cccc(S(=O)(=O)N2CCCC2)c1)c1ccccc1 (centres undefined)	u	x	x	-10%	x	x
O=C(/C(=C(\[O-])c1ccccc1)[n+]1ccc2ccccc2c1)c1ccc(Cl)cc1	5%	u	u	-19%	28	68*
NC(=O)c1ncn([C@@H]2O[C@H](CO)[C@@H](O)[C@H]2O)c1N	x	x	x	x	-3	-16
Cc1cccc[n+]1CC(=O)c1ccc(NC(=O)c2ccccc2)cc1	10%	11%	2.9µM*	-3%	4	11
Cc1ccc(N2CC(C(=O)N3CCN(Cc4ccc5c(c4)OCO5)CC3)CC2=O)cc1 (centres undefined)	-11%	u	-5%	-8%	-2	-3
COCCNC(=S)NN=C1CCCCCC1	-9%	3%	u	60%	8	25
O=C1/C(=C\c2ccc(O)c(O)c2)SC(=S)N1Cc1ccccc1	u	33%	13µM*	u	11	14
CC1Cc2ccccc2N1CC(=O)c1c(N)n(Cc2ccccc2)c(=O)n(C)c1=O (centres undefined)	-8%	9.3µM*	8.3µM*	u	0	-17
CN1CCN(c2ccccc2NC(=O)c2ccc(-c3ccc(Cl)cc3Cl)o2)CC1	10µM*	4.1µM*	x	-4%	-2	-2
CCc1nc2c(OCc3ccc(F)cc3)cccn2c1N(C)C(=O)c1ccc(C)cc1	x	x	x	0%	x	x
Cc1ccc(NC(=O)COc2ccccc2C(N)=O)cc1S(=O)(=O)N1CCCCCC1	5µM*	4.7µM*	u	-11%	x	x
C/C(=N/NC(=O)c1ccc(Cl)s1)c1ccc(NC(=O)COc2ccc(Cl)cc2)cc1	13%	u	-17%	21%	15	-5
Cn1cc(C2CC(c3ccccc3)=NN2C(=O)c2ccccc2)c2ccccc21 (centres undefined)	u	8.3µM*	8.3µM*	-7%	22*	41
Nc1c(C(=O)N2CCCCCC2)oc2ccccc12	-22%	59%	28%	-2%	21*	41
